Reference: PubChem BioAssay (Tox21)
Records with an inconclusive call do not appear. Some structures have more than one record in an assay (separate samples or runs), and their calls can disagree. Activity calls are given as the source filed them. Calls come from the whole dose curve; as a rule, active = well fitted curve in the direction sought with a large enough effect in the repeat runs; inconclusive = weak or mixed curves; inactive = no such curve, though single readings can be large; an effect the other way counts as inactive or inconclusive.

Experiments:
[1] = qHTS RealTime-Glo MT Cell Viability Assay in HepG2 cells - 40 hour (AID 1224870); note: nearly all actives have a fitted effect of over 50% in size
In short: (§1)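 HepG2 cells mixed with RealTime-Glo MT reagents (NanoLuc plus cell-permeant prosubstrate) were seeded at 600 cells/well, incubated 5 h at 37 C/5% CO2, then pinned with compounds in DMSO; nonlytic luminescence tracked viability during 40 h treatment.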

[2] = A CellTox Green Cytotoxicity Assay to monitor cytotoxicity in HEK293 cells - 40 hour (AID 1224871); note: nearly all actives have a fitted effect of over 45% in size
In short: (§2)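 Nonlytic real-time cytotoxicity: HEK293 + CellTox Green reagent plated, 5 h preincubation, pintool compound addition (23 nL in DMSO), 37 C for 40 h, fluorescence measured at successive time points.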

[3] = qHTS RealTime-Glo MT Cell Viability Assay in HEK293 cells - 16 hour (AID 1224872); note: top concentration of the series differs between compounds; nearly all actives have a fitted effect of over 50% in size
In short: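 HEK293 cells were seeded at 600 cells/well together with NanoLuc luciferase and cell-permeant prosubstrate, preincubated 5 h at 37 C/5% CO2, then given compound in DMSO by pintool. Luminescence from viable-cell prosubstrate reduction was read repeatedly over 40 h.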

[4] = qHTS RealTime-Glo MT Cell Viability Assay in HEK293 cells - 40 hour (AID 1224874); conditions: RealTime-Glo luminescence; max response: stronger effect = lower value; note: nearly all actives have a fitted effect of over 50% in size
In short: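 Cells were seeded together with NanoLuc luciferase and a prosubstrate that viable cells reduce to a luciferase substrate. After a 5 h incubation at 37 C/5% CO2, compounds were added and luminescence was measured repeatedly during 40 h of treatment.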

[5] = A CellTox Green Cytotoxicity Assay to monitor cytotoxicity in HepG2 cells - 16 hour (AID 1224876); note: nearly all actives have a fitted effect of over 45% in size; note: potency is the fitted concentration of half-maximal effect
In short: (§3)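 Read-out is fluorescence of a cyanine dye excluded from live cells that stains DNA of dead HepG2 cells, with signal proportional to cytotoxicity. Plates were read at 0, 8, 16, 24, 32 and 40 h after compound addition.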

[6] = qHTS RealTime-Glo MT Cell Viability Assay in HepG2 cells - 32 hour (AID 1224877); note: nearly all actives have a fitted effect of over 55% in size
In short: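 HepG2 cells were seeded at 600 cells/well together with NanoLuc luciferase and a cell-permeant prosubstrate, preincubated 5 h at 37 C/5% CO2, then pin-dosed with compounds in DMSO. Nonlytic luminescence from viable cells was read at each time point.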

[7] = A CellTox Green Cytotoxicity Assay to monitor cytotoxicity in HepG2 cells - 24 hour (AID 1224878); note: nearly all actives have a fitted effect of over 45% in size; note: potency is the fitted concentration of half-maximal effect
In short: as §3

[8] = A CellTox Green Cytotoxicity Assay to monitor cytotoxicity in HepG2 cells - 40 hour (AID 1224879); note: nearly all actives have a fitted effect of over 40% in size; note: potency is the fitted concentration of half-maximal effect
In short: as §3

[9] = qHTS RealTime-Glo MT Cell Viability Assay in HepG2 cells - 8 hour (AID 1224873); note: nearly all actives have a fitted effect of over 55% in size
In short: as §1

[10] = A CellTox Green Cytotoxicity Assay to monitor cytotoxicity in HEK293 cells - 24 hour (AID 1224875); note: series mostly up to about 77 µM; nearly all actives have a fitted effect of over 45% in size
In short: as §2
% is set by controls: 0 for no effect and ±100 for the full control effect.

NC(=O)c1ccc(N)cc1
inactive: Potency [1] | Potency [2] | Potency [3] | max response [4] -2.31% | Potency [5] | Potency [6] | Potency [7] | Potency [8]

CCCCCCCCCCCCCC=O
inactive: activity change, negative = cytotoxic [1] -13.1% [at 6.97 µM] | cytotoxicity increase [2] 0.449% [at 6.97 µM] | viability change, negative = cytotoxic [9] 0.248% [at 6.97 µM] | max response [4] 5.19% | activity change [10] -4.12% [at 6.97 µM, stronger effect = higher value] | cytotoxicity increase [5] 1.97% [at 6.97 µM] | activity change, negative = cytotoxic [6] -9.48% [at 6.97 µM] | cytotoxicity [7] 1.56% [at 6.97 µM] | cytotoxicity increase [8] 0.942% [at 6.97 µM]

C=CCCCCCCCCC=O
inactive: Potency [1] | Potency [2] | Potency [9] | max response [4] -1.95% | Potency [10] | Potency [5] | Potency [6] | Potency [7] | Potency [8]

Cc1cc2c(cc1S(N)(=O)=O)S(=O)(=O)CCC2
inactive: Potency [1] | Potency [2] | Potency [3] | Potency [10] | Potency [5] | Potency [6] | Potency [7] | Potency [8]

COC(=O)NN
inactive: Potency [1] | Potency [2] | Potency [3] | Potency [10] | Potency [5] | Potency [6] | Potency [7] | Potency [8]

c1ccc([C@H]2CN3CCSC3=N2)cc1
inactive: Potency [1] | Potency [2] | Potency [3] | Potency [5] | Potency [6] | Potency [7] | Potency [8]

Cc1c(NC(C)C)c(=O)n(-c2ccccc2)n1C
inactive: Potency [1] | Potency [2] | Potency [3] | max response [4] 2.55% | Potency [10] | Potency [5] | Potency [6] | Potency [7] | Potency [8]

CC(C)CNCC(C)C
inactive: Potency [1] | Potency [2] | Potency [3] | max response [4] 0.947% | Potency [5] | Potency [6] | Potency [7] | Potency [8]

O=C1CCCN1C1CCCCC1
inactive: Potency [1] | Potency [2] | Potency [3] | Potency [10] | Potency [5] | Potency [6] | Potency [7] | Potency [8]

O=C(O)Cc1ccc(CCNS(=O)(=O)c2ccc(Cl)cc2)cc1
inactive: Potency [1] | Potency [2] | Potency [3] | Potency [10] | Potency [5] | Potency [6] | Potency [7] | Potency [8]

Brc1c(NC2=NCCN2)ccc2nccnc12
inactive: Potency [1] | Potency [2] | Potency [3] | max response [4] -1.41% | Potency [10] | Potency [5] | Potency [6] | Potency [7] | Potency [8]

CN(C(=O)c1c(O)c2ccccc2n(C)c1=O)c1ccccc1
inactive: Potency [1] | Potency [2] | Potency [9] | max response [4] 9.26% | Potency [10] | Potency [5] | Potency [6] | Potency [7] | Potency [8]

CCOC(=O)c1cccc(N)c1
inactive: Potency [1] | Potency [2] | Potency [3] | max response [4] 3.26% | Potency [10] | Potency [5] | Potency [6] | Potency [7] | Potency [8]

CO/N=C(/C(=O)N[C@@H]1C(=O)N2C(C(=O)OCOC(=O)C(C)(C)C)=C(C)CS[C@H]12)c1csc(N)n1
inactive: Potency [1] | Potency [2] | Potency [3] | max response [4] 3.21% | Potency [10] | Potency [5] | Potency [6] | Potency [7] | Potency [8]

CCCCOCCOCCOCc1cc2c(cc1CCC)OCO2
inactive: Potency [1] | Potency [2] | Potency [9] | max response [4] -15.9% | Potency [10] | Potency [5] | Potency [6]
22.1 µM (active) and inactive: Potency [7] | Potency [8]

CCOC(=O)CC(C)=O
inactive: Potency [1] | Potency [2] | Potency [3] | Potency [10] | Potency [5] | Potency [6] | Potency [7] | Potency [8]

COC(=O)[C@@H](N)Cc1ccc(O)c(O)c1
inactive: Potency [1] | Potency [2] | Potency [3] | Potency [10] | Potency [5] | Potency [6] | Potency [7] | Potency [8]

Oc1ccc(C2CNCCc3c2cc(O)c(O)c3Cl)cc1 (stereo not drawn)
inactive: Potency [1] | Potency [2] | Potency [3] | max response [4] -10.9% | Potency [10] | Potency [5] | Potency [6] | Potency [7] | Potency [8]

O=C(O)COc1nn(Cc2ccccc2)c2ccccc12
inactive: Potency [1] | Potency [3] | Potency [9] | max response [4] 3.59% | Potency [10] | Potency [5] | Potency [6] | Potency [7] | Potency [8]

CO[C@]12C[C@@H](COC(=O)c3cncc(Br)c3)CN(C)[C@@H]1Cc1cn(C)c3cccc2c13
active: Potency [5] 23.9 µM | Potency [7] 23.9 µM | Potency [8] 23.9 µM
inactive: Potency [1] | Potency [2] | Potency [9] | max response [4] -5.48% | Potency [10] | Potency [6]

CCS(=O)(=O)c1ccc(OC)c(C(=O)OC)c1
inactive: Potency [1] | Potency [2] | Potency [9] | max response [4] 5.71% | Potency [5] | Potency [6] | Potency [7] | Potency [8]
